An excerpt weighted towards active compounds, which were near 0.18% of everything screened.
mIDH1 inhibitor – qHTS for Inhibitors of mutant isocitrate dehydrogenase 1 (IDH1): qHTS. Isocitrate dehydrogenase [NADP] cytoplasmic (Homo sapiens), O75874. IDH1-R132H enzyme, NADPH consumption, diaphorase/resazurin fluorescence. Potency, µM (doses to about 76.6 µM), inactives show at the highest dose activity change, negative = inhibition, most hits filed as inhibitors. actives 0.093% (n = 390,000). AID 602179, 2012; note: potency is the fitted concentration of half-maximal effect; % is set by controls: 0 for no effect and ±100 for the full control effect; nearly all actives have a fitted effect of over 65% in size
Target sequence (O75874 whole entry R132H, stated change not applied): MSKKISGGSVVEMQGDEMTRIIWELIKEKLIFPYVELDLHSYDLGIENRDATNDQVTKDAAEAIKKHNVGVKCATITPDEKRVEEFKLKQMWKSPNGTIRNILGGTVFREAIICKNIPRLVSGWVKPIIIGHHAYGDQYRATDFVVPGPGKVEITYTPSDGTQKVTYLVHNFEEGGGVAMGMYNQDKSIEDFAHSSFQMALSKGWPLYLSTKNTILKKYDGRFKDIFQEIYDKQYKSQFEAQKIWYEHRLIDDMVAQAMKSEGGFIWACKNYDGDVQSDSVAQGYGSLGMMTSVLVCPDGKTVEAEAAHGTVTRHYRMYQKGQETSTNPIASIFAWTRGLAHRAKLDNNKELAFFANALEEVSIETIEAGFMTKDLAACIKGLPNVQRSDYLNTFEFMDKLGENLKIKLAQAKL
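IDH1-R132H (0.5 ug/mL dispensed) in pH 7.5 Tris buffer was preincubated 30 min with compound, then given a substrate mix of 0.016 mM NADPH and 2 mM alpha-KG for 80 min at room temperature; remaining NADPH was read by diaphorase/resazurin fluorescence.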
Apoferritin bind – qHTS Assay for Identification of Novel General Anesthetics; actives 0.074% (n = 350,000); Potency, µM (highest dose often 77.5 µM), for the others: at the top dose activity change, negative = displacement, actives largely listed as inhibitors; apoferritin/1-aminoanthracene competitive binding, fluorescence; Ferritin light chain (Equus caballus), P02791; note: potency is the fitted concentration of half-maximal effect; % is set by controls: 0 for no effect and ±100 for the full control effect; nearly all actives have a fitted effect of over 20% in size
Target sequence (P02791 2-175 limits assumed): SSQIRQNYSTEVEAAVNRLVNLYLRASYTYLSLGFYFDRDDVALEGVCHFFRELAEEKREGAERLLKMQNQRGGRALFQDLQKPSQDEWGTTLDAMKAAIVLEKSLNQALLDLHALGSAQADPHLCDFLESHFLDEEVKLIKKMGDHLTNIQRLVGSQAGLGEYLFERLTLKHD
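Apoferritin-based anesthetic binding model; compound displacement of fluorescent 1-AMA measured as endpoint fluorescence after 10 minutes at room temperature, scaled to free-ligand and complex controls.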
PTAP TSG101 blk – qHTS Assay for Iinhibitors of HIV-1 Budding by Blocking the Interaction of PTAP/TSG101; 340,000 tested, under 10 active; Potency, µM (top dose mostly 115 µM), inactives show top-dose activity change, negative = inhibition, hits mostly inhibitors; Tumor susceptibility gene 101 protein (Homo sapiens), Q99816; Fluorescence polarization, FITC-PTAP peptide / Tsg101 binding; active = well fitted inhibition curve with a large enough effect in the main read-out, with a control signal flat, not every such curve was filed as active; inconclusive = small, poorly fitted or top-dose-only effect, or effect the other way, or a change in a side signal; inactive = no such curve, though single readings can be large or run the other way; note: potency is the fitted concentration of half-maximal effect; % of control where 0% means no effect
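Fluorescence anisotropy tracks displacement of a FITC-tagged PTAP peptide (50 nM) from the Tsg101 binding domain (10 uM), following a 20 min room-temperature incubation at pH 7.5.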
ERG-DNA inh – qHTS for Small Molecule Inhibitors of the ERG Ets/DNA interaction | AID 624246, 2012 | actives 0.028% (n = 370,000) | Potency, µM (titrated, usually from 76.9 µM), without a hit: at the top dose FP activity, negative = inhibition, most hits filed as inhibitors | fluorescence polarization, His-ERG Ets domain / labelled DNA; active = well fitted inhibition curve with a large enough effect in the polarisation, with a control signal flat; inconclusive = small, poorly fitted or top-dose-only effect, or effect the other way, or a change in a side signal; inactive = no such curve, though single readings can be large or run the other way; the % refers to the polarisation;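 note: polarization taken with two DNA probes labelled with fluorescein and Texas red; potency is the fitted concentration of half-maximal effect; % of control where 0% means no effect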
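His-tagged ERG Ets domain (1 uM in the protein solution; 300mM KCl, 50mM Tris-HCl, 1mM EDTA, 1mM DTT, pH 7.5) received compound, then a probe mix of 5 nM fluorescein-DNA and 100nM Texas-615-DNA. Fluorescence polarization was read for both dyes.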
IDH1 autofl – qHTS for Inhibitors of mutant isocitrate dehydrogenase 1 (IDH1): Cherrypicks Autofluorescence Interference | shares compounds with mIDH1 inhibitor | Resorufin detection reagent fluorescence interference, cell-free | inhibition of signal, % at 51.2 µM | 750 tested, under 10 active | AID 623980, 2012;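 note: 0% = wells with normal resorufin and full inhibition = wells lacking resorufin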
WT IDH1 inh – qHTS for Inhibitors of mutant isocitrate dehydrogenase 1 (IDH1): Cherrypicks in WT IDH1 | AID 623995, 2012 | WT IDH1 enzyme, NADPH diaphorase/resazurin fluorescence | actives 9% (n = 750) | Potency, µM (highest dose often 115 µM), for the others: at the top dose activity change, negative = inhibition, actives largely listed as inhibitors | shares compounds with mIDH1 inhibitor;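 note: potency is the fitted concentration of half-maximal effect; 0% = full WT IDH1 enzyme control and full inhibition = no enzyme wells; nearly all actives have a fitted effect of over 55% in size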
Target sequence (O75874 whole entry, looked up): as the sequence (O75874 whole entry R132H, stated change not applied) above, with H132R counted along it
IDH1 R132H conf – qHTS for Inhibitors of mutant isocitrate dehydrogenase 1 (IDH1): Confirmation of Cherrypicks. shares compounds with mIDH1 inhibitor. IDH1 R132H enzyme, NADPH diaphorase/resazurin fluorescence. Potency, µM (titrated, usually from 76.6 µM), without a hit: at the top dose activity change, negative = inhibition, actives largely listed as inhibitors. actives 83% (n = 750). AID 624002, 2012; note: potency is the fitted concentration of half-maximal effect; nearly all actives have a fitted effect of over 50% in size
Numbers without * were called inactive; ? = inconclusive; . = no result shown; [ ] = another dose, or the depositor's remark. Unless noted, calls come from the whole dose curve; as a rule, active = well fitted curve in the direction sought with a large enough effect; inconclusive = small, poorly fitted or top-dose-only effect, or another doubt; inactive = no such curve, though single readings can be large; an effect the other way counts as inactive or inconclusive.

SMILES | mIDH1 inhibitor | Apoferritin bind | PTAP TSG101 blk | ERG-DNA inh | IDH1 autofl | WT IDH1 inh | IDH1 R132H conf
CCOC(=O)c1c(CSC(=N)N)n(C)c2cc(Br)c(OC(C)=O)cc12 | ? | -9% | -3% | -6%[15.4 µM] | -9 | 2% | 14µM*
COc1ccc(C2c3c(-c4ccccc4)n[nH]c3C(=O)N2c2ccc(C(=O)O)cc2)c(OC)c1 (centres undefined) | 40µM* | -11% | . | -2% | 6 | ? | 28µM*
C1=C(CCNCC2CC2)CCCC1 | 5% | 0% | -1% | -8% | . | . | .
CC(C)c1nc(CNC(=O)CC2C(=O)NCCN2Cc2ccccc2)cs1 (centres undefined) | 5% | . | . | . | . | . | .
Cc1ccc(NC(=O)CSC2=C(C#N)C(c3ccco3)C3=C(CC(C)(C)CC3=O)N2)cc1 (centres undefined) | 52µM* | -4% | -6% | 2% | 3 | -6% | 28µM*
O=C(CN1CCN(S(=O)(=O)c2ccc3c(c2)OCCO3)CC1)Nc1ccccc1Br | -4% | . | -5% | 2% | . | . | .
CCCC#CCN1CCN(C23CC4CC(CC(C4)C2)C3)CC1 | -3% | -8% | 1% | 0% | . | . | .
N#CC1=C(N)C(C#N)(C#N)C(c2cccnc2)C2CCCC=C12 (centres undefined) | . | 167% | . | . | . | . | .
CCOC(=O)c1ccc(N2C(=O)c3n[nH]c(C)c3C2c2ccc(OC)cc2OC)cc1 (centres undefined) | -17% | -19% | 2% | 7% | . | . | .
CCOC(=O)C1=C(c2ccccc2)NC(SCC)=C(C#N)C1c1cccnc1 (centres undefined) | ? | -13% | -10% | -4% | -1 | 0% | 16µM*
CCOC(=O)c1c(NC(=O)COC(=O)c2ccccc2NC)sc(C(=O)N(C)C)c1C | 12µM* | 1% | -1% | 0% | -4 | 10% | 4.5µM*
O=S(=O)(c1ccc(NC(=S)N/N=C/c2cccc(Oc3ccccc3)c2)cc1)N1CCOCC1 | ? | ? | -2% | -5% | 2 | 4% | ?
Cc1ccccc1-n1c(SCC(=O)NC(N)=O)nc2sc(-c3ccccc3)cc2c1=O | -4% | 47% | -4% | -5% | . | . | .
Cn1ncc2c(Nc3ccc(O)cc3)nc(Cl)nc21 | 9% | 1% | -14% | -2% | . | . | .
CCCCc1c(C)[nH]c(=S)[nH]c1=O | 10% | 2% | -1% | 7% | . | . | .
Cc1cccc(N(C(=O)c2ccco2)C(C(=O)NC2CCCC2)c2ccco2)c1C (centres undefined) | ? | -22% | 1% | -13% | -5 | 8% | 20µM*
Cc1ccccc1C(C(=O)NC1CCCC1)N(C(=O)Cc1cccs1)c1ccc2c(c1)OCCO2 (centres undefined) | 6.6µM* | -14% | 0% | . | 3 | 0% | 4µM*
CC1(C)C(=O)OC(C(=O)c2ccc(Cl)cc2)C(C)(C)C1=O (centres undefined) | 6% | ? | -1% | 1% | . | . | .
O=C(c1sc2ccccc2c1Cl)N1CCN(c2ccccn2)CC1 | 2% | -6% | -8% | 2% | . | . | .
Cc1ccc(Nc2cc(C)c(C#N)c3nc4ccccc4n23)c(C)c1 | 40µM* | -2% | . | 15% | 1 | -2% | 14µM*
Cc1ccc(S(=O)(=O)CCc2nnc(NC(=O)CCl)s2)cc1C | ? | -3% | 0% | 4% | -1 | -6% | 32µM*
CCOc1ccc(-n2c(=O)c3c4c(sc3n(Cc3cc(=O)n5cc(Cl)ccc5n3)c2=O)CCC4)cc1 | 4% | -14% | . | -3% | . | . | .
CC(c1ccccc1)N(CCC(c1ccccc1)C1CCOC(C)(C)C1)C(=O)c1ccco1 (centres undefined) | ? | 6% | -3% | 1% | . | . | .
COc1ccc(N2C(=O)CSCC2=O)cc1OC | -4% | -4% | -2% | -1% | . | . | .
C#CC(=O)N(c1cc(OC)ccc1OC)C(C(=O)NC1CCCC1)c1cccs1 (centres undefined) | ? | -19% | 2% | . | -7 | 11% | 45µM*
SMILES | mIDH1 inhibitor | Apoferritin bind | PTAP TSG101 blk | ERG-DNA inh | IDH1 autofl | WT IDH1 inh | IDH1 R132H conf
Cc1ccc(S(=O)(=O)N2CC(=NN=C(N)N)C2)cc1 | 2% | 4% | -8% | 6% | . | . | .
O=C(CCCc1ccccc1)NCCS(=O)(=O)N1CCN(c2ccccc2)CC1 | 12% | . | . | . | . | . | .
CC[C@]12c3[nH]c4cc(-c5ccco5)ccc4c3CCN1C(=O)[C@@H](CC(=O)NC/C=C(\C)CCC=C(C)C)C[C@@H]2C(=O)N1CCN(C(=O)C2CC2)CC1 | 35µM* | . | -1% | 18% | -1 | -2% | -13%
COc1cc(OC)c(NC(=O)c2ccc3c(SCC(=O)O)c4c(nc3c2)CCCC4)cc1Cl | ? | -20% | -4% | 13% | 8 | -18% | 28µM*
CCN(C(=O)c1cc2c(=O)[nH]c3ccc(C)cc3c2s1)c1cccc(C)c1 | 21µM* | -10% | -1% | -5% | -3 | 10% | 22µM*
Cc1cc(C)n(-c2nc(Nc3ccccc3)nc(-n3nc(C)cc3C)n2)n1 | 0% | -4% | -8% | . | . | . | .
COC(=O)c1c(NC(=O)COC(=O)c2ccc(O)cc2)sc2c1CCCCC2 | ? | -4% | 1% | 2% | 6 | 5% | -27%
Cc1cccc(N=C2Sc3nc4c(C)c(C)ccc4cc3CN2CCN2CCOCC2)c1 | ? | ? | -6% | 8% | 8 | 5% | 11µM*
